{"source": "PubChem BioAssay (EPA / NIEHS)", "note": "Results filed as inconclusive are left out. Activity calls are given as the source filed them. The calls were made as follows: active = hit-call score of the fitted dose curve at least 0.9, where 1 is the maximum; inconclusive = response in the unintended direction; inactive = score below 0.9.", "data": [{"target": "PGR (gene 5241) (UniProt P06401)", "sequence (P06401 whole entry, looked up)": "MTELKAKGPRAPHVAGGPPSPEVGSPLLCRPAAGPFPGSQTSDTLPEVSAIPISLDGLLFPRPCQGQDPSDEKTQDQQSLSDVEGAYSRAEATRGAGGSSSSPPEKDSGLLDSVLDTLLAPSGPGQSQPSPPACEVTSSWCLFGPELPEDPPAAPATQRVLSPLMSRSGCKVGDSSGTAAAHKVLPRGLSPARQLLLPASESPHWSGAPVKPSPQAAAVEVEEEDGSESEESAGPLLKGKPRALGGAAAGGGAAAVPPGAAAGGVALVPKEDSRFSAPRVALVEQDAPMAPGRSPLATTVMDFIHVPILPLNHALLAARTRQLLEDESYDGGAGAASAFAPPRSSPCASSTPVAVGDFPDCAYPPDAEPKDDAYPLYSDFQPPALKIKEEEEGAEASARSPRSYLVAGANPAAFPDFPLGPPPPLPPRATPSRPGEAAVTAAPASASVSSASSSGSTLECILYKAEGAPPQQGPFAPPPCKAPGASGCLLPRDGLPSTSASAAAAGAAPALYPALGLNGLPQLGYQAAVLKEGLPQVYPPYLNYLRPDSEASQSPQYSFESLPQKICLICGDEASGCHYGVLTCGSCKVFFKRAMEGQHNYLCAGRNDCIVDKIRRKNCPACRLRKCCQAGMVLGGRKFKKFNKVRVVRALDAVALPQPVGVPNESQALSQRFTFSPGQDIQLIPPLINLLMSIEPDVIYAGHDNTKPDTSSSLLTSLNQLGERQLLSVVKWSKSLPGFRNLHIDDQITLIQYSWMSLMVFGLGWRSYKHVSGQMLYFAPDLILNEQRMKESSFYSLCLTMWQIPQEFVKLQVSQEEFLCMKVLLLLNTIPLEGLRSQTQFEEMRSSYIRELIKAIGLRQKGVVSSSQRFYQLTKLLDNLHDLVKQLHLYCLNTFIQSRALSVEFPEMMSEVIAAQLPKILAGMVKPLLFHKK", "assay": "NVS_NR_hPR: NovaScreen (NVS) Nuclear Receptor Binding Assay for human Progestron Receptor (PR) (AID 2283360);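 also: active means loss of bound radioligand signal versus DMSO baseline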", "protocol": "NVS_NR_hPR is a biochemical, single-readout assay that uses extracted gene-proteins from T47D in a cell-free assay. Measurements were taken 18 hours after chemical dosing in a 96-well plate.NVS_NR_hPR is one of one assay component(s) measured or calculated from the NVS_NR_hPR assay. It is designed to make measurements of radioligand binding, a form of binding reporter, as detected with scintillation counting signals by Lysate-based radiodetection technology.Data from the assay component NVS_NR_hPR was analyzed into 1 assay endpoint. This assay endpoint, NVS_NR_hPR, was analyzed in the positive analysis fitting direction relative to DMSO as the negative control and baseline of activity. Using a type of binding reporter, loss-of-signal activity can be used to understand changes in the binding as they relate to the gene PGR. Furthermore, this assay endpoint can be referred to as a primary readout, because the performed assay has only produced 1 assay endpoint. To generalize the intended target to other relatable targets, this assay endpoint is annotated to the nuclear receptor intended target family, where the subfamily is steroidal.\nBinding assays used specific radioligands (tritiated, iodinated) with non-radioactive competitive displacement ligands in agonist or antagonist protocols (as indicated) and various reference compounds and inhibitors to titrate specific binding to receptors and transporters. Most enzyme assays (CYPs, kinases, phosphatases, proteases, HDACs) used recombinant protein and specific substrates (fluorescence mostly, some colorimetric and radioactive) and inhibitors, followed by a biochemical separation of substrate and product. All assays for the biochemical HTS were initially run in duplicate at a single concentration (10 uM for CYP450 assays and 25 uM for all others). […] Each assay was run with positive and negative controls, and concurrent controls on every plate. The follow-up (secondary) screen tested active chemical-pairs in concentration series, as well as a few additional assays not tested in the primary screen, some selected negative inactives, and several cases re-run in the concentration series for confirmatory purposes.", "values": [{"smiles": "Oc1ccc2ccc3cccc4ccc1c2c34", "outcome": "inactive"}, {"smiles": "c1ccc2c(c1)-c1cccc3cccc-2c13", "outcome": "inactive"}, {"smiles": "Nc1ccc([N+](=O)[O-])cc1", "outcome": "inactive"}, {"smiles": "O=Cc1ccco1", "outcome": "inactive"}, {"smiles": "c1ccc(C2CO2)cc1", "note": "(configuration not stated)", "outcome": "inactive"}, {"smiles": "CCN(CC)CCO", "outcome": "inactive"}, {"smiles": "C1=Cc2cccc3cccc1c23", "outcome": "inactive"}, {"smiles": "C[C@]12C=CC3=C4CCC(=O)C=C4CC[C@H]3[C@@H]1CC[C@@H]2O", "AC50": "3.82 nM (active)"}, {"smiles": "[As]#[In]", "outcome": "inactive"}, {"smiles": "Cc1ccc(N=C=O)cc1N=C=O", "outcome": "inactive"}, {"smiles": "CCCCCCCCOC(=O)c1ccc(C(=O)OCCCCCCCC)c(C(=O)OCCCCCCCC)c1", "outcome": "inactive"}, {"smiles": "CCC[CH2][Sn]([Cl])([CH2]CCC)[CH2]CCC", "AC50": "2920 nM (active)"}]}]}
